Source: PubChem BioAssay (National Center for Advancing Translational Sciences (NCATS))
Menin MLL FP FL – inhibitors of human menin-MLL interaction, wild-type MLL peptide; Fluorescence polarization, fluorescein-MLL peptide displacement from menin; FP activity change, % at 61.4 µM; 290,000 tested, under 10 active; AID 1766; active = well fitted curve in the direction sought with a large enough effect in the polarisation, not every such curve was filed as active; inconclusive = small, poorly fitted or top-dose-only effect, or effect the other way, or a change in a side signal; inactive = no such curve, though single readings can be large or run the other way; the % refers to the polarisation
Menin-MLL TR inh – inhibitors of human menin-MLL interaction, mutant MLL peptide; Menin + Texas Red MLL mutant peptide, fluorescence polarization; Potency, µM (top dose mostly 61.6 µM), most hits filed as inhibitors; actives 0.23% (n = 270,000); active = well fitted inhibition curve with a large enough effect in the polarisation, with a control signal flat, not every such curve was filed as active; inconclusive = small, poorly fitted or top-dose-only effect, or effect the other way, or a change in a side signal; inactive = no such curve, though single readings can be large or run the other way; the % refers to the polarisation
Target sequence (O00255 whole entry, looked up): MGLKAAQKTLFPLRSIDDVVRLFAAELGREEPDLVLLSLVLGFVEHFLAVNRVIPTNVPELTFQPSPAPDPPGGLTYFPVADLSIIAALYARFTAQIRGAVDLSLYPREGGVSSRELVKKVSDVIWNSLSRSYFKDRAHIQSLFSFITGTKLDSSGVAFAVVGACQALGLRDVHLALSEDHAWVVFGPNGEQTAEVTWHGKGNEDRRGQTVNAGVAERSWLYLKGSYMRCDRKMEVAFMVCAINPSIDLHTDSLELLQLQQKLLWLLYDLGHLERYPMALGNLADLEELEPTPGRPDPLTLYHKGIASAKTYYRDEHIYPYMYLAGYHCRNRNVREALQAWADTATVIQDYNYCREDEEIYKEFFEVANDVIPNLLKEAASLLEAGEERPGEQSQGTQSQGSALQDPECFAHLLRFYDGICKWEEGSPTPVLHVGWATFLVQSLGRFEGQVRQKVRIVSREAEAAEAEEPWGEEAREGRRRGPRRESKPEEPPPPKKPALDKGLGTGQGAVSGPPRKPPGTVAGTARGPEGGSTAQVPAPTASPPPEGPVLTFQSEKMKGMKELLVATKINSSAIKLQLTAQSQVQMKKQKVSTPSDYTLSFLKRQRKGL
PKM2 activator – activators of human pyruvate kinase M2; purified PKM2, Kinase-Glo ATP luminescence, activation; response scale: 0% is enzyme alone, no compound; Potency, µM (titrated, usually from 57.5 µM), most hits filed as activators; actives 0.34% (n = 260,000); AID 1631; active = well fitted activation curve with a large enough effect; inconclusive = small, poorly fitted or top-dose-only effect; inactive = no such curve, though single readings can be large or run the other way; also: nearly all actives have a fitted effect of over 55% in size
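Purified hPK-M2 (>95% pure) converted ADP (0.1 mM final) to ATP with 0.5 mM PEP in 50 mM imidazole pH7.2, KCl, MgCl2, Tween 20, BSA; 1 h at room temperature. ATP detected by Kinase-Glo luminescence.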
CXXC DNA block – inhibitors of human MLL CXXC domain-DNA interaction. MLL-CXXC / FITC-HOXA9 DNA fluorescence polarization. Potency, µM (doses to about 115 µM), most hits filed as inhibitors. actives 0.037% (n = 290,000); active = well fitted inhibition curve with a large enough effect in the polarisation, with a control signal flat, not every such curve was filed as active; inconclusive = small, poorly fitted or top-dose-only effect, or effect the other way, or a change in a side signal; inactive = no such curve, though single readings can be large or run the other way; the % refers to the polarisation
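Steps: dispense CXXC domain solution (7 uM) → pin compounds or unlabeled HOX-A9 DNA control → 5 min ambient → add FLSN-HOX-A9 solution (50 nM) → spin → 30 min ambient → fluorescence polarization. Tris pH 7.5/NaCl/DTT/BSA buffer.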
Large screens that a line does not name were inactive. Compounds with a hit are over-represented: about 0.41% of the library has one in this group of screens.

CCCCOc1ccc(-c2c(C#N)c(N)nc(SCC(N)=O)c2C#N)cc1	Menin-MLL TR inh 12.6µM
Nc1nc(SCC(=O)Nc2ccc(Br)cc2F)n[nH]1	PKM2 activator 22.4µM
O=C(CSc1cccc2cccnc12)Nc1ccc(S(=O)(=O)N2CCOCC2)cc1	PKM2 activator 25.1µM (no result: Menin-MLL TR inh)
Cc1cc(C)c(C#N)c(SCCS(=O)(=O)c2ccc(C(C)(C)C)cc2)n1	none (no result: Menin-MLL TR inh)
CCCN(C(=O)c1cc2c(s1)CCC2)c1c(N)n(Cc2ccccc2)c(=O)[nH]c1=O	PKM2 activator 22.4µM (no result: Menin-MLL TR inh)
c1ccc(CCc2nn3c(Cn4cnc5ccccc54)nnc3s2)cc1	PKM2 activator inconclusive
CCOC(=O)C1=C(C)N=c2s/c(=C\c3ccc(OCC(=O)O)cc3)c(=O)n2C1c1ccccc1 (stereo unspecified)	Menin-MLL TR inh inconclusive
C(=C\c1ccccn1)/c1ccccn1	Menin-MLL TR inh 12.6µM
CCOC(=S)SCc1cn2ccc(C)cc2n1	PKM2 activator 7.94µM
CC(C)(C)OC(=O)NCCc1nnc(SCC(=O)Nc2cccc(Cl)c2)o1	none
COc1ccc(NC(=O)CN(c2ccc([N+](=O)[O-])cc2)S(=O)(=O)c2ccccc2)c(OC)c1	none
COc1cc(/C=N/NS(=O)(=O)c2ccc(C)c([N+](=O)[O-])c2)cc([N+](=O)[O-])c1O	Menin-MLL TR inh 25.1µM
CCOC(=O)/C=C/CCC/C=C/C(=O)c1ccccc1	none (no result: PKM2 activator, CXXC DNA block)
CCOc1ccc(/C=C/C2=Cc3c(sc(NC(=O)CSc4n[nH]c(N)n4)c3C#N)C(C)(C)C2)cc1	Menin MLL FP FL inconclusive, Menin-MLL TR inh 7.94µM
C/C=C/C=C/C(=O)N1CC2(CC(c3cccc(NC(=O)CCCCC)c3)=NO2)C[C@H]1C(N)=O (stereo partly specified)	PKM2 activator 7.94µM (no result: Menin-MLL TR inh)
CC(C)(C)OC(=O)NCCCCCc1nnc(SCC(=O)Nc2cccc(Cl)c2)o1	PKM2 activator 25.1µM
Cc1cccc(CSc2nn3c(=O)c(C)nnc3s2)c1	PKM2 activator 10µM
CCc1ccccc1N=C1S/C(=C/c2ccccc2OCC(=O)N2CCOCC2)C(=O)N1C	Menin-MLL TR inh inconclusive
O=C(O)C[C@@H]1C(=O)O[C@@H]2C(COC(=O)c3cc(O)c(O)c(O)c3)O[C@@H](OC(=O)c3cc(O)c(O)c(O)c3)[C@@H](OC(=O)c3cc(O)c(O)c4c3[C@H]1[C@H](O)C(=O)O4)[C@H]2OC(=O)c1cc(O)c(O)c(O)c1 (stereo partly specified)	PKM2 activator inconclusive, CXXC DNA block 28.2µM (no result: Menin-MLL TR inh)
COc1cccc(CNC(=O)Nc2cccs2)c1	Menin-MLL TR inh inconclusive
O=C(CSc1cccc2cccnc12)Nc1cccc(S(=O)(=O)N2CCOCC2)c1	none
C=CCC(Nc1ccc(OC)cc1)(C(=O)OCC)c1ccccc1 (stereo unspecified)	none (no result: PKM2 activator, CXXC DNA block)
Cn1cnnc1Sc1cc(N2CCN(S(=O)(=O)c3ccc(Cl)c(Cl)c3)CC2)ccc1[N+](=O)[O-]	PKM2 activator 2.82µM
O=C(COC(=O)c1ccc(NS(=O)(=O)c2cccs2)cc1O)NCc1ccccc1	Menin-MLL TR inh inconclusive, PKM2 activator 22.4µM
C=C(C)C(=O)Nc1cccc(C2=NOC3(C2)C[C@@H](C(N)=O)N(C(=O)/C(C)=C/C)C3)c1 (stereo partly specified)	none (no result: Menin-MLL TR inh)
O=C(COC(=O)c1ccc(NS(=O)(=O)c2cccs2)cc1)NCc1ccco1	PKM2 activator 14.1µM (no result: Menin-MLL TR inh)
O=c1c(-c2ccccc2)nc2cnc(N3CCOCC3)nc2n1CCc1ccccc1	none (no result: PKM2 activator, CXXC DNA block)
COc1ccc(OCc2nnnn2-c2ccccc2)cc1	none
Cc1ccsc1/C=C/C1=Cc2c(sc(NC(=O)CSc3n[nH]c(N)n3)c2C#N)C(C)(C)C1	Menin MLL FP FL inconclusive, Menin-MLL TR inh inconclusive
CCNc1ncc2nc(-c3cc(F)cc(F)c3)c(=O)n(-c3ccccc3)c2n1	Menin MLL FP FL inconclusive (no result: PKM2 activator, CXXC DNA block)
N#Cc1c(N)nc2c3c(sc(=N)c2c1N)NC(=O)CC3c1ccccc1 (stereo unspecified)	Menin-MLL TR inh 22.4µM
Cc1occc1-c1nnc(SCC(=O)c2c[nH]c3ccccc23)n1C	PKM2 activator 25.1µM
COc1ccc(CNC(=O)Nc2cccs2)cc1OC	Menin MLL FP FL inconclusive, PKM2 activator 17.8µM
O=C(CSc1ccc(F)cc1)N1CCC(c2nc3ccccc3s2)CC1	PKM2 activator 20µM
CS(=O)(=O)Nc1ccc(C2=NN(C(=O)c3ccco3)C(c3ccc(F)cc3)C2)cc1 (stereo unspecified)	PKM2 activator 12.6µM
c1cncc(CSc2nnc3ccc(-c4cccs4)nn23)c1	Menin-MLL TR inh inconclusive, PKM2 activator 25.1µM
O=C(c1ccco1)N1CCC2(CC1)CN(c1ccccn1)C2	none (no result: PKM2 activator, CXXC DNA block)
Cc1ccc(CN(C)C(=O)c2ccccc2Oc2ccccc2)o1	PKM2 activator 28.2µM
Cn1c(=O)c(-c2cccc(Cl)c2)nc2cncnc21	none (no result: PKM2 activator, CXXC DNA block)
c1ccc2c(c1)ncn2Cc1nnc2sc(-c3ccc4c(c3)OCO4)nn12	PKM2 activator 11.2µM
CC(C1CCCC(=O)C1)[N+](=O)[O-] (stereo unspecified)	none (no result: PKM2 activator, CXXC DNA block)
Cc1ccc(CNC(=O)Nc2cccs2)cc1	Menin MLL FP FL inconclusive, PKM2 activator 25.1µM
COc1ccccc1NC(=O)CN(c1ccc([N+](=O)[O-])cc1)S(=O)(=O)c1ccccc1	PKM2 activator 10µM
Cc1ccc(S(=O)(=O)N2CCN(C(=O)CCn3nc(C)c(C)c3C)CC2)cc1C	PKM2 activator 7.94µM
COc1ccc(S(=O)(=O)c2c(N)n(Cc3ccco3)c3nc4ccccc4nc23)cc1	Menin MLL FP FL inconclusive, Menin-MLL TR inh inconclusive, PKM2 activator 28.2µM
COc1ccc(-c2nc3cnc(N(C)C)nc3n(CCc3ccccc3)c2=O)cc1	none (no result: PKM2 activator, CXXC DNA block)
O=C1CCCN1CCC12CC3CC(CC(C3)C1)C2	Menin-MLL TR inh inconclusive, PKM2 activator 39.8µM
C[C@@H]1C(=O)O[C@@H]1[C@@H](C)CO[Si](c1ccccc1)(c1ccccc1)C(C)(C)C	none (no result: PKM2 activator, CXXC DNA block)
COc1ccc(Cn2c3nc4ccccc4nc3c3c(=O)n(Cc4ccco4)c(C)nc32)cc1	none
CNS(=O)(=O)c1cc2c3c(cccc3c1)C(=O)NC2=O	Menin-MLL TR inh inconclusive, PKM2 activator 12.6µM
Cc1noc(C)c1-c1ccc2ncnc(NCc3ccc(-c4ccccc4)cc3)c2c1	none (no result: PKM2 activator, CXXC DNA block)
Cn1cnnc1Sc1cc(N2CCN(S(=O)(=O)c3ccc4ccccc4c3)CC2)ccc1[N+](=O)[O-]	PKM2 activator 0.355µM
C=C1C=CS(=O)(=O)N(Cc2ccccc2)C1	none (no result: PKM2 activator, CXXC DNA block)
COc1cc(NC(=O)O[C@@H]2C(=O)c3cc(Br)ccc3O[C@H]2c2ccc3c(c2)OCO3)cc(OC)c1OC	none (no result: PKM2 activator, CXXC DNA block)
C/C=C/C=C/C(=O)N1CC2(CC(c3cccc(NC(=O)/C=C/C)c3)=NO2)C[C@@H]1C(N)=O (stereo partly specified)	PKM2 activator 8.91µM (no result: Menin-MLL TR inh)
O=C(COC(=O)c1ccc(NS(=O)(=O)c2cccs2)cc1O)Nc1nc2ccccc2s1	Menin-MLL TR inh inconclusive
COc1cc(NS(=O)(=O)c2ccc(C)cc2C)cc(OC)c1OC	PKM2 activator inconclusive
COCCCN(C(=O)c1cc2c(s1)CCC2)c1c(N)n(Cc2ccccc2)c(=O)[nH]c1=O	none
CCc1c2c(nc3ccc(OC(=O)N4CCC(N5CCCCC5)CC4)cc13)-c1cc3c(c(=O)n1C2)COC(=O)C3(O)CC (stereo unspecified)	none (no result: PKM2 activator, CXXC DNA block)
